The supplement of paper PMC12494721
Structures can show the parent of a compound that is named as a salt.

How the values were obtained:
Settings in all cases: incubation time: 27 h, anaerobic, 37 °C;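 for the amine columns active = adjusted P below 0.05 in both replicates with a change the same way and a mean fold change under 0.8 or over 1.25; inactive = the rest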
Escherichia coli IAI1 [1] = test: growth (OD595) fold change vs plate DMSO controls (fold change (ratio)); higher = more growth
Method in brief: (§1)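 Shaken 96-well cultures in mGAM, grown anaerobically for 27 h at 37 °C, were read at 595 nm. OD came from blank-subtracted readings, corrected for background with 20 µM compound solutions in water and scaled by a calibration factor of 5. Growth is the fold change versus the plate's median DMSO control. Values average 2 biological replicates, and any fold change above 1.5 is NA.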

[2] = system: Klebsiella aerogenes DSM 30053; test: as above
Method in brief: as §1

[3] = system: Ruminococcus gnavus DSM 108212; test: as above
Method in brief: as §1

[4] = system: Klebsiella aerogenes DSM 30053; test: fold change of Histamine concentration vs plate DMSO controls (fold change (ratio)); higher = more amine produced, active = hit call of the paper (significant change in both replicates, either direction)
Method in brief: (§2)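 Amine values are fold changes relative to DMSO-only wells on the same plate. They derive from 27 h, 37 °C anaerobic mGAM cultures of four gut bacterial strains in 80 µL wells, dosed at 20 µM final, or 50 µM final for sweeteners. Extraction of the whole culture, LC–triple-quadrupole MS in dynamic MRM mode, external calibration curves and within-batch drift correction were used, with 2 biological replicates averaged.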

[5] = system: Ruminococcus gnavus DSM 108212; test: fold change of Tryptamine concentration vs plate DMSO controls (fold change (ratio)); higher = more amine produced, active = hit call of the paper (significant change in both replicates, either direction)
Method in brief: as §2

Escherichia coli IAI1 [6] = test: fold change of Putrescine concentration vs plate DMSO controls (fold change (ratio)); higher = more amine produced, active = hit call of the paper (significant change in both replicates, either direction)
Method in brief: as §2

[7] = system: Klebsiella aerogenes DSM 30053; test: as above
Method in brief: as §2

Escherichia coli IAI1 [8] = test: fold change of Cadaverine concentration vs plate DMSO controls (fold change (ratio)); higher = more amine produced, active = hit call of the paper (significant change in both replicates, either direction)
Method in brief: as §2

[9] = system: Klebsiella aerogenes DSM 30053; test: as above
Method in brief: as §2

[10] = system: Ruminococcus gnavus DSM 108212; test: fold change of 2-Phenylethylamine concentration vs plate DMSO controls (fold change (ratio)); higher = more amine produced, active = hit call of the paper (significant change in both replicates, either direction)
Method in brief: as §2

[11] = system: Clostridium sporogenes DSM 1664; test: growth (OD595) fold change vs plate DMSO controls (fold change (ratio)); higher = more growth
Method in brief: as §1

[12] = system: Clostridium sporogenes DSM 1664; test: fold change of Tryptamine concentration vs plate DMSO controls (fold change (ratio)); higher = more amine produced, active = hit call of the paper (significant change in both replicates, either direction)
Method in brief: as §2

Row | Compound | growth (Escherichia coli IAI1 [1]) | growth [2] | growth [3] | fold change of Histamine concentration [4] | fold change of Tryptamine concentration [5] | fold change of Putrescine concentration (Escherichia coli IAI1 [6]) | fold change of Putrescine concentration [7] | fold change of Cadaverine concentration (Escherichia coli IAI1 [8]) | fold change of Cadaverine concentration [9] | fold change of 2-Phenylethylamine concentration [10] | growth [11] | fold change of Tryptamine concentration [12]
1 | Nc1ccn([C@@H]2CS[C@H](CO)O2)c(=O)n1 [Lamivudine] (20 µM) | 0.995 | 0.992 | 0.831 | 1.06 (inactive) | 1.02 (inactive) | 1.02 (inactive) | 1.03 (inactive) | 1.02 (inactive) | 0.99 (inactive) | 1.02 (inactive) | – | –
2 | O=C(O)c1cn(C2CC2)c2cc(N3CCNCC3)c(F)cc2c1=O [Ciprofloxacin hydrochloride monohydrate] (20 µM) | 0 | 0 | 0.342 | 0.0661 (active) | 0.796 (inactive) | 0.53 (inactive) | 0.573 (inactive) | 0.176 (active) | 0.938 (inactive) | 0.863 (inactive) | – | –
3 | COc1cccc(OC)c1C(=O)N[C@@H]1C(=O)N2[C@@H]1SC(C)(C)[C@@H]2C(=O)O [Methicillin sodium] (20 µM) | 1.14 | 0.978 | – | 1.05 (inactive) | 0.608 (active) | 1.24 (inactive) | 1 (inactive) | 0.875 (inactive) | 0.969 (inactive) | 0.721 (inactive) | 0.569 | 0.196 (active)
4 | CC[C@]12CCCN3CCc4c(n(c5ccccc45)[C@@](O)(C(=O)OC)C1)[C@@H]32 [Vincamine] (20 µM) | 1.01 | 1.05 | 0.949 | 1.01 (inactive) | 0.973 (inactive) | 0.996 (inactive) | 1 (inactive) | 1.02 (inactive) | 0.99 (inactive) | 0.942 (inactive) | – | –
5 | COc1ccc(CCN(C)CCCC(C#N)(c2ccc(OC)c(OC)c2)C(C)C)cc1OC (stereo not drawn) [Verapamil hydrochloride] (20 µM) | 1.13 | 0.758 | 1.01 | 0.942 (inactive) | 0.992 (inactive) | 1.05 (inactive) | 0.906 (inactive) | 0.978 (inactive) | 0.972 (inactive) | 0.95 (inactive) | – | –
6 | Cc1nnc(SCC2=C(C(=O)O)N3C(=O)[C@@H](NC(=O)Cn4cnnn4)[C@H]3SC2)s1 [Cefazolin sodium salt] (20 µM) | 0.0255 | 1.13 | 0.0483 | 0.645 (inactive) | 0.0727 (active) | 0.16 (active) | 1.03 (inactive) | 0.613 (active) | 1.05 (inactive) | 0.0761 (active) | – | –
7 | Nc1nc2c(ncn2COCCO)c(=O)[nH]1 [Acyclovir] (20 µM) | 1.05 | 1 | 1.42 | 1.02 (inactive) | 1.15 (inactive) | 1.03 (inactive) | 0.983 (inactive) | 1 (inactive) | 1.05 (inactive) | 1.15 (inactive) | – | –
8 | CN(C)CCCN1c2ccccc2CCc2ccccc21 [Imipramine hydrochloride] (20 µM) | 1.15 | 1.08 | 1.34 | 0.866 (inactive) | 0.975 (inactive) | 1.02 (inactive) | 0.943 (inactive) | 0.976 (inactive) | 1.03 (inactive) | 0.963 (inactive) | – | –
9 | CCN1CCN(C(=O)N[C@@H](C(=O)N[C@@H]2C(=O)N3C(C(=O)O)=C(CSc4nnnn4C)CS[C@H]23)c2ccc(O)cc2)C(=O)C1=O [Cefoperazone dihydrate] (20 µM) | 0.0154 | 0.724 | 0.0225 | 0.472 (active) | 0.0363 (active) | 0.451 (inactive) | 0.86 (inactive) | 1.36 (inactive) | 1.13 (inactive) | 0.0394 (active) | – | –
10 | C[C@H](CS)C(=O)N1CCC[C@H]1C(=O)O [Captopril] (20 µM) | 0.976 | 1 | 0.851 | 1.01 (inactive) | 1.04 (inactive) | 0.963 (inactive) | 1 (inactive) | 1.01 (inactive) | 1 (inactive) | 1.04 (inactive) | – | –
11 | COc1c(N2C[C@@H]3CCCN[C@@H]3C2)c(F)cc2c(=O)c(C(=O)O)cn(C3CC3)c12 [Moxifloxacin] (20 µM) | 0.0497 | 0.193 | 0.00485 | 0.256 (active) | 0.205 (active) | 0.828 (inactive) | 0.915 (inactive) | 0.236 (active) | 0.982 (inactive) | 0.215 (active) | – | –
12 | CO/N=C(\C(=O)N[C@@H]1C(=O)N2C(C(=O)O)=C(C[N+]3(C)CCCC3)CS[C@H]12)c1csc(N)n1 [Cefepime hydrochloride] (20 µM) | 0 | 0.484 | 0 | 0.119 (active) | 0.0466 (active) | 0.285 (active) | 0.361 (active) | 0.884 (inactive) | 1.11 (inactive) | 0.0523 (active) | – | –
13 | Clc1ccccc1CN1CCc2sccc2C1 [Ticlopidine hydrochloride] (20 µM) | 0.944 | 0.958 | 1.18 | 1.01 (inactive) | 0.983 (inactive) | 1.01 (inactive) | 0.989 (inactive) | 0.934 (inactive) | 0.98 (inactive) | 0.977 (inactive) | – | –
14 | Cc1cnc(NC(=O)C2=C(O)c3ccccc3S(=O)(=O)N2C)s1 [Meloxicam] (20 µM) | 0.997 | 0.98 | 0.801 | 1.03 (inactive) | 1.02 (inactive) | 1.04 (inactive) | 0.995 (inactive) | 0.959 (inactive) | 0.996 (inactive) | 1.03 (inactive) | – | –
15 | CN1[C@@H]2CC[C@H]1CC(OC(=O)C(O)c1ccccc1)C2 (mixture of isomers) [(R,S) Homatropine hydrobromide] (20 µM) | – | – | – | 0.867 (inactive) | 0.99 (inactive) | 0.995 (inactive) | 0.995 (inactive) | 1.02 (inactive) | 1.02 (inactive) | 1.01 (inactive) | – | 1 (inactive)
16 | CCOC(=O)C1=C(C)NC(C)=C(C(=O)OC)C1c1cccc(Cl)c1Cl (stereo not drawn) [Felodipine] (20 µM) | 1.09 | 1.04 | 0.215 | 0.96 (inactive) | 0.876 (inactive) | 1.04 (inactive) | 0.97 (inactive) | 0.893 (inactive) | 1.01 (inactive) | 0.903 (inactive) | – | –
17 | C[C@@H]1CN(c2c(F)c(N)c3c(=O)c(C(=O)O)cn(C4CC4)c3c2F)C[C@H](C)N1 [Sparfloxacin] (20 µM) | 0.0499 | 0.286 | – | 0.286 (active) | 0.763 (active) | 0.942 (inactive) | 1.16 (inactive) | 0.264 (active) | 0.973 (inactive) | 0.829 (inactive) | 0.0221 | 0.0593 (active)
18 | CCC(C)C(C(=O)OCC[N+](C)(CC)CC)c1ccccc1 (stereo not drawn) [Valethamate bromide] (20 µM) | – | – | – | 1.03 (inactive) | 0.996 (inactive) | 1.05 (inactive) | 1.02 (inactive) | 1.03 (inactive) | 1 (inactive) | 0.963 (inactive) | – | 0.963 (inactive)
19 | O=C1C(CC[S+]([O-])c2ccccc2)C(=O)N(c2ccccc2)N1c1ccccc1 (stereo not drawn) [Sulfinpyrazone] (20 µM) | 0.972 | 1.04 | 1.06 | 0.959 (inactive) | 0.904 (inactive) | 0.978 (inactive) | 1.04 (inactive) | 0.991 (inactive) | 1.01 (inactive) | 0.887 (inactive) | – | –
20 | CCN(CC)CCNC(=O)c1ccc(N)cc1 [Procainamide hydrochloride] (20 µM) | 0.979 | 1.2 | 0.827 | 0.834 (inactive) | – | 0.969 (inactive) | 0.987 (inactive) | 1.01 (inactive) | 1.04 (inactive) | 1.05 (inactive) | – | –
21 | C/C=C(/C(=C/C)c1ccc(O)cc1)c1ccc(O)cc1 [Dienestrol] (20 µM) | 1.01 | 1.04 | – | 1.02 (inactive) | 0.285 (active) | 1.06 (inactive) | 0.995 (inactive) | 1.02 (inactive) | 1.03 (inactive) | 0.344 (inactive) | 1.09 | 0.782 (inactive)
22 | C=C[C@H]1CN2CC[C@H]1C[C@@H]2[C@@H](O)c1ccnc2ccc(OC)cc12 [Quinidine hydrochloride monohydrate] (20 µM) | 1.01 | 0.966 | 0.981 | 1.11 (inactive) | 0.978 (inactive) | 0.986 (inactive) | 1.05 (inactive) | 0.921 (inactive) | 0.987 (inactive) | 1 (inactive) | – | –
23 | CC(C)Cc1ccc([C@H](C)C(=O)O)cc1 [(S,+) Ibuprofen] (20 µM) | 0.797 | 1.16 | 0.974 | 0.925 (inactive) | 1.06 (inactive) | 0.854 (inactive) | 1.03 (inactive) | 1.06 (inactive) | 1.04 (inactive) | 1.11 (inactive) | – | –
24 | O=C(O)CCNC(=O)c1ccccc1 [Betamipron] (20 µM) | 0.817 | 0.813 | 0.512 | 1.02 (inactive) | 1 (inactive) | 1.04 (inactive) | 1 (inactive) | 1.06 (inactive) | 1 (inactive) | 0.956 (inactive) | – | –
25 | CCn1cc(C(=O)O)c(=O)c2cc(F)c(N3CCN(C)CC3)cc21 [Pefloxacin] (20 µM) | 0.0501 | 0.198 | 1.13 | 0.127 (active) | 0.915 (inactive) | 0.793 (inactive) | 1.05 (inactive) | 0.204 (active) | 0.972 (inactive) | 0.91 (inactive) | – | –
26 | CCOC(=O)C1=C(COCCN)NC(C)=C(C(=O)OC)C1c1ccccc1Cl (stereo not drawn) [Amlodipine] (20 µM) | 1 | 1 | 1.1 | 1.08 (inactive) | 0.914 (inactive) | 0.986 (inactive) | 1.03 (inactive) | 1.1 (inactive) | 0.988 (inactive) | 0.918 (inactive) | – | –
